Here are results for 40 compounds from PubChem BioAssay (EPA / NIEHS).

Records with an inconclusive call do not appear. Activity calls are given as the source filed them. How the source made its calls: active means hit-call score of the fitted dose curve at least 0.9, where 1 is the maximum; inconclusive means response in the unintended direction; inactive means score below 0.9.

A short description of the assay: Tanguay_ZF_120hpf_TRUN_legacy: (Legacy) Oregon State University Tanguay Lab 120 Hour Post-fertilization zebrafish Assay for Truncated Body (AID 2283655). As to the method:
Tanguay_ZF_120hpf_legacy is a whole embryo, multiplexed endpoint assay using zebrafish larvae exposed for 120 hours post fertilization on a 96-well plate.Tanguay_ZF_120hpf_TRUN_legacy is one of one assay component(s) measured or calculated from the Tanguay_ZF_120hpf_legacy assay. It is designed to make measurements of zebrafish development as detected with brightfield microscopy of developing zebrafish embryos.Data from the assay component Tanguay_ZF_120hpf_TRUN_legacy was analyzed into 1 assay endpoints. This assay endpoint, Tanguay_ZF_120hpf_TRUN_legacy, was analyzed in the positive analysis fitting direction relative to DMSO as the negative control and baseline of activity. Using a type of morphology reporter, gain-of-signal activity can be used to understand changes in developmentals as they relate to the whole embryo. To generalize the intended target to other relatable targets, this assay endpoint is annotated to the zebrafish development intended target family, where the subfamily is embryonic morphogenesis.
Zebrafish husbandry: Tropical 5D wild-type adult zebrafish were housed in at an approximate density of 1000 per 100 gallon tank at the Sinnhuber Aquatic Research Laboratory, Oregon State University, Corvallis, OR. Each tank was kept at standard laboratory conditions of 28C on a 14-h light/10-h dark photoperiod in fish water consisting of reverse osmosis water supplemented with a commercially available salt (Instant Ocean). Spawning funnels were placed into the tanks the night prior, and embryos were collected and staged. To increase bioavailability, the chorion was enzymatically removed using pronase (63.6mg/ml, >/= 3.5U/mg, Sigma-Aldrich: P5147) at 4 hours post fertilization (hpf) using a custom automated dechorionator.Chemical exposures: Six hpf dechorionated embryos were placed 1 embryo per well in a 96-well plate prefilled with 90 ul of EM using automated embryo placement systems (AEPS). Ten microliters of each row of dilution plate 2 was added to 2 exposure plates. The final DMSO concentration used was 0.64% (vol/vol). Thirty-two embryos were also exposed to 5uM trimethyltin chloride (positive control). Plates were sealed to prevent evaporation and foil covered to reduce light exposure and kept in a 28C incubator. Embryos were statically exposed until 120 hpf. At 24 hpf, embryos were assessed for photomotor response using a custom photomotor response analysis tool (PRAT) and for developmental toxicity endpoints (MO24: mortality at 24 hpf, DP: developmental progression, SM: spontaneous movement, and NC: notochord distortion). At 120 hpf, locomotor activity was measured using Viewpoint Zebralab and assessed for 18 endpoints. Zebrafish acquisition and analysis program (ZAAP), a custom program designed to inventory, acquire, and manage zebrafish data, was used to collect developmental endpoints as either present or absent (i.e., binary responses were recorded). If mortality occurred for an embryo (at either 24 or 120 hpf), the non-mortality endpoints were not measured.
`Cc1cc(F)ccc1-c1cc(N2CC[C@@H](O)[C@H]2CO)ncc1N(C)C(=O)C(C)(C)c1cc(C(F)(F)F)cc(C(F)(F)F)c1`: the compound was called inactive.

In the case of `c1ccc2ccccc2c1`, the compound was classed as inactive. By AC50 is commonly meant the midpoint of the concentration-response curve, whichever way the signal moves. As to `OC12N=C(c3ccccc3)SC1Cc1cc(Cl)ccc12` (stereo not given), the AC50 is 48.2 µM (active). Consider `Cc1oc2c(NC(=O)c3c(Cl)cccc3Cl)cccc2c1C(C)(C)O`, for which the call was inactive. Still for that read-out and setting: the same measure for `CO[C@H]1/C=C/O[C@@]2(C)Oc3c(C)c(O)c4c(O)c(c(/C=N/N5CCN(C)CC5)c(O)c4c3C2=O)NC(=O)/C(C)=C\C=C\[C@H](C)[C@H](O)[C@@H](C)[C@@H](O)[C@@H](C)[C@H](OC(C)=O)[C@@H]1C`: “inactive”. Still for that read-out and setting: the entry for `CCCCCCCCOC(=O)c1cc(O)c(O)c(O)c1` is “inactive”. Still for that read-out and setting: the same measure for `C[C@]12CC[C@@H]3c4ccc(O)cc4CC[C@H]3[C@@H]1CCC2=O`: “inactive”; for `CN(C[C@@H](CC[N+]12CCC(C3CCCCC3)(CC1)CC2)c1ccc(Cl)c(Cl)c1)C(=O)c1cc(C(F)(F)F)cc(C(F)(F)F)c1`: “inactive”; for `Cc1cc2c(cc1C(F)(F)F)N(C(=O)Nc1ccc(Oc3cccnc3C)nc1)CC2`: “inactive”. Consider `Cc1ccc(C(C)C)cc1`, for which the result was inactive. The same measure, in the same setting: the same measure for `CC(C)(C)c1cc(/C=C2\SC(N)=NC2=O)cc(C(C)(C)C)c1O`: “inactive”. Consider `CCN(CC)C(=O)c1cc(S(=O)(=O)Cc2ccccc2)c(N2CCC(c3ccccc3)CC2)cc1N(CC)CCN(C)C`, for which the call was inactive. On the same count and under the same terms, the same measure for `COc1cccc([C@H](O)C2CCN(CCc3ccc(F)cc3)CC2)c1OC`: “inactive”. Same read-out and setting: the same measure for `O=C(OCCCCCCOC(=O)c1ccccc1)c1ccccc1`: “inactive”. The same measure, in the same setting: the entry for `CCCCCCCCOc1ccc(C(=O)c2ccccc2)c(O)c1` is “inactive”. Turning to `Cc1cccc2ccccc12`, the call was inactive. The same measure, in the same setting: the entry for `CN(C)c1ccc(C(=C2C=CC(=[N+](C)C)C=C2)c2ccc(N(C)C)cc2)cc1` is “inactive”.

`Cc1c2ccccc2c(C)c2c1ccc1ccccc12`: the compound was classed as inactive. Turning to `CC1(C)NC(=O)N(c2ccc([N+](=O)[O-])c(C(F)(F)F)c2)C1=O`, the result was inactive. Turning to `O=C1CCC(C2CCCCC2)CC1`, the result was inactive. On the same count and under the same terms, the same measure for `CC1=CC(=O)/C(=C(/C)O)C(=O)O1`: “inactive”. Still for that read-out and setting: the entry for `COc1ccc2cc(S(=O)(=O)N[C@H](CC(=O)N[C@H](Cc3ccc(CN4[C@H](C)CCC[C@@H]4C)cc3)C(=O)N(C)C(C)C)c3ccc4c(c3)OCO4)ccc2c1` is “inactive”.

Take `CCCCCCCCCCCC[N+](C)(C)C`: the call was inactive. The same measure, in the same setting: the entry for `c1ccc(C[n+]2cccc3ccccc32)cc1` is “inactive”. For the compound `CCN(Cc1cccc(S(=O)(=O)O)c1)c1ccc(C(=C2C=CC(=[N+](CC)Cc3cccc(S(=O)(=O)O)c3)C=C2)c2ccccc2S(=O)(=O)[O-])cc1`, the outcome was inactive. The same measure, in the same setting: the entry for `O=C1O[C@H]([C@@H](O)CO)C(O)=C1O` is “inactive”; for `CN1C(=O)CC[C@H]1c1cccnc1` it is “inactive”. The same measure, in the same setting: the entry for `CCOC(=O)O[C@H](C)OC(=O)c1ccc2c(c1)cc(C(=O)NC1CCN(C(C)C)CC1)n2Cc1cc(-c2ccc(Cl)s2)on1` is “inactive”. Still for that read-out and setting: the entry for `O=c1ccc2ccccc2o1` is “inactive”; for `CCO[Si](CCCNC(N)=O)(OCC)OCC` it is “inactive”. Consider `O=C(O)Cc1cc(I)c(Oc2ccc(O)c(I)c2)c(I)c1`, for which the call was inactive.

As for `Cc1ccc2oc(CN(Cc3ccccc3)C(=O)Nc3c(F)cc(F)cc3F)c(-c3ccc(Cl)cc3)c2c1`, the outcome was inactive.

Turning to `O=C(O)Cn1c(=O)n(Cc2ccc(Br)cc2F)c(=O)c2ccc(Cl)cc21`, the call was inactive. Still for that read-out and setting: the entry for `O=C1c2ccccc2C(=O)N1CCc1noc(-c2ccc(CN3CCCCCC3)s2)n1` is “inactive”; for `CC(=O)N1CCN(c2ccc(OC[C@H]3CO[C@](Cn4ccnc4)(c4ccc(Cl)cc4Cl)O3)cc2)CC1` it is “inactive”. Same read-out and setting: the entry for `CC[C@H](NC(=O)c1cc(F)ccc1NS(=O)(=O)c1cccc2cccnc12)c1ccccc1` is “inactive”. The same measure, in the same setting: the same measure for `CC(C)(C)c1csc(-c2cc3cc(OCc4ccccc4CC(=O)O)ccc3o2)n1`: “inactive”. Turning to `CC(O)CC(C)(C)O` (stereo not given), the outcome was inactive.

Consider `C[C@]12CC[C@@H]3c4ccc(O)cc4CC[C@H]3[C@@H]1CC[C@H]2O`, for which the call was inactive. The same measure, in the same setting: the same measure for `CCCCCCCCCCCO`: “inactive”.
